# According to PubChem BioAssay (EPA / NIEHS):
# Inconclusive results are not listed. Activity calls are given as the source filed them. The calls were made as follows: active = hit-call score of the fitted dose curve at least 0.9, where 1 is the maximum; inconclusive = response in the unintended direction; inactive = score below 0.9.
# How the values were obtained:
# [1] = target: human Thromboxane A2 Receptor (TXA2), TBXA2R (gene 6915) (UniProt P21731); assay: NVS_GPCR_hTXA2: NovaScreen (NVS) G Protein-Coupled Receptor Assay for human Thromboxane A2 Receptor (TXA2) (AID 2283282);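 also: actives reduce bound radioligand signal relative to DMSO baseline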
# Summary of the method: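 Human platelet-derived receptor preparation incubated with test chemical and radiolabelled ligand for 1 hour, cell-free. Bound label was separated by filtration and counted; displacement relative to DMSO controls gave activity, screened at 25 uM, then titrated.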
# [2] = target: human Opioid Receptor Mu (Opiate Mu), OPRM1 (gene 4988) (UniProt P35372); assay: NVS_GPCR_hOpiate_mu: NovaScreen (NVS) G Protein-Coupled Receptor Assay for human Opioid Receptor Mu (Opiate Mu) (AID 2283290);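 also: hits lower bound tracer signal versus DMSO meaning displacement of the ligand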
# human Opioid Receptor Mu (Opiate Mu), OPRM1 (gene 4988), sequence (P35372 whole entry, looked up): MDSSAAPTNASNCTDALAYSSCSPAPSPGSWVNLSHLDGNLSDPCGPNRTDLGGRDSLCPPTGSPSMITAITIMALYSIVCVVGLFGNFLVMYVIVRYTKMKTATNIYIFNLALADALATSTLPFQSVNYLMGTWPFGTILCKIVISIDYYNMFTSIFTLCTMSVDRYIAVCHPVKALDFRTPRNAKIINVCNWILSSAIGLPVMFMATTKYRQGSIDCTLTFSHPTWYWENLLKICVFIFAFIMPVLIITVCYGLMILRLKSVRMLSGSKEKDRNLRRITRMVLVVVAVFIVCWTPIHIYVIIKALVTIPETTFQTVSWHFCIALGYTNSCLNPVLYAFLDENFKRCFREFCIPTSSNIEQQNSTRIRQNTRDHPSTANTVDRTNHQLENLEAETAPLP
# Summary of the method: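 Radioligand displacement binding on membranes from CHO cells expressing the receptor, 2.5 h after dosing, filter-based scintillation counting; loss of signal vs DMSO baseline. Screened in duplicate at 25 uM, actives then run in concentration series.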
# [3] = system: rabbit Platelet Activating Factor Receptor (PAF), gene 100354046; assay: NVS_GPCR_rabPAF: NovaScreen (NVS) G Protein-Coupled Receptor Assay for rabbit Platelet Activating Factor Receptor (PAF) (AID 2283287)
# Summary of the method: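 Rabbit platelet membrane preparation; radioligand displacement read by filter-based scintillation counting 1 h after dosing, loss of signal versus DMSO. Primary screen in duplicate at 25 uM, actives followed up in concentration series.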
# [4] = target: human Neurokinin, NK2 Receptor, TACR2 (gene 6865) (UniProt P21452); assay: NVS_GPCR_hNK2: NovaScreen (NVS) G Protein-Coupled Receptor Assay for human Neurokinin, NK2 Receptor (AID 2283278);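 also: actives reduce bound radioligand signal relative to DMSO baseline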
# human Neurokinin, NK2 Receptor, TACR2 (gene 6865), sequence (P21452 whole entry, looked up): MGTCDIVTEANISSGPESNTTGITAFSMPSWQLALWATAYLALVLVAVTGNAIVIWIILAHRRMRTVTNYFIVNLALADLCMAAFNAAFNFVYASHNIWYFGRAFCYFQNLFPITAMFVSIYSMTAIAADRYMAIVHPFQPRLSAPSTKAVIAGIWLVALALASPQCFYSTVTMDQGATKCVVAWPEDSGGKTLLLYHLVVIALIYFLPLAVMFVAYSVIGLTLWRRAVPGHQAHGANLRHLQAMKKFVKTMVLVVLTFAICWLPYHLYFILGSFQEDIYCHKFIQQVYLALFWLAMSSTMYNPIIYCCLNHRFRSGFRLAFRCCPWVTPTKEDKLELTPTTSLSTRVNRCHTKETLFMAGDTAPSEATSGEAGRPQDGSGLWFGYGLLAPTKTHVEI
# Summary of the method: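 Radioligand binding on membranes from CHO cells expressing receptor, filter-based scintillation read 4 h after dosing. Initial duplicate screen at 25 uM, actives in concentration series; loss of signal versus DMSO.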
# [5] = target: rat Adrenergic, Alpha 1, Non-selective Receptor (Adra1), Adra1a (gene 29412) (UniProt P43140); assay: NVS_GPCR_rAdra1_NonSelective: NovaScreen (NVS) G Protein-Coupled Receptor Assay for rat Adrenergic, Alpha 1, Non-selective Receptor (Adra1) (AID 2283289)
# rat Adrenergic, Alpha 1, Non-selective Receptor (Adra1), Adra1a (gene 29412), sequence (P43140 whole entry, looked up): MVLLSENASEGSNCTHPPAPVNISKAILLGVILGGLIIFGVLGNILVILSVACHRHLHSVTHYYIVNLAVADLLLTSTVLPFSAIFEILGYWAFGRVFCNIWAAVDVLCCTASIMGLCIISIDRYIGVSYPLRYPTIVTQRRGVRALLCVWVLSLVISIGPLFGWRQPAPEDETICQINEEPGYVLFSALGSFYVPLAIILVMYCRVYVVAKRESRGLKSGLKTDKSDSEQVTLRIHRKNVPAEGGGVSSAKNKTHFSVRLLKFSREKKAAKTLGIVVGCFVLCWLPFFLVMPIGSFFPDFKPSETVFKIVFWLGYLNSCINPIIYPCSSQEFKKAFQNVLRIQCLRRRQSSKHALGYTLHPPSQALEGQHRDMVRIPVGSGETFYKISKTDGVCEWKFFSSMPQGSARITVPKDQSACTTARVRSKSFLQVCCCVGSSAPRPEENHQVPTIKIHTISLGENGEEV
# Summary of the method: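 Chemicals first screened in duplicate at 25 uM, then actives tested in concentration series up to 50 uM. Binding measured as displacement of radioligand from rat forebrain membrane receptors, 1 h, filtration with scintillation readout; DMSO baseline.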
# [6] = target: rat Serotonin, 5-Hydroxytryptamine Receptor (5HT), Non-Selective Binding, Htr1a (gene 24473) (UniProt P19327); assay: NVS_GPCR_r5HT_NonSelective: NovaScreen (NVS) G Protein-Coupled Receptor Assay for rat Serotonin, 5-Hydroxytryptamine Receptor (5HT), Non-Selective Binding (AID 2283295)
# rat Serotonin, 5-Hydroxytryptamine Receptor (5HT), Non-Selective Binding, Htr1a (gene 24473), sequence (P19327 whole entry, looked up): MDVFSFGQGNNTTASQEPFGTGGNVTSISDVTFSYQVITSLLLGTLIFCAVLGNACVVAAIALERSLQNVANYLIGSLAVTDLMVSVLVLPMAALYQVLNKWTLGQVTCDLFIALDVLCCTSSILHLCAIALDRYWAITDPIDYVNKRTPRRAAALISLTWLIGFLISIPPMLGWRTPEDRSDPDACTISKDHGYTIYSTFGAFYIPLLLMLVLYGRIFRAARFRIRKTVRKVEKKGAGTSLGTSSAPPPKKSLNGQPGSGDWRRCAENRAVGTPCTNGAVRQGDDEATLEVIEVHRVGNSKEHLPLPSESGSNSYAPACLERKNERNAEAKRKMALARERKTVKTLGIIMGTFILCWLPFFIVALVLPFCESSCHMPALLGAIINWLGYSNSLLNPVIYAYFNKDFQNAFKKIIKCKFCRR
# Summary of the method: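 Rat cortex membrane preparation incubated 1 h with radioligand and test chemical; bound radioactivity counted after filtration. Screening began in duplicate at 25 uM with concentration-series follow-up; fitting relative to DMSO.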
# [7] = target: Muscarinic acetylcholine receptor M2 (Homo sapiens) (UniProt P08172); assay: NVS_GPCR_hM2: NovaScreen (NVS) G Protein-Coupled Receptor Assay for human Muscarinic, M2 Receptor (AID 2283273)
# Muscarinic acetylcholine receptor M2 (Homo sapiens), sequence (P08172 whole entry, looked up): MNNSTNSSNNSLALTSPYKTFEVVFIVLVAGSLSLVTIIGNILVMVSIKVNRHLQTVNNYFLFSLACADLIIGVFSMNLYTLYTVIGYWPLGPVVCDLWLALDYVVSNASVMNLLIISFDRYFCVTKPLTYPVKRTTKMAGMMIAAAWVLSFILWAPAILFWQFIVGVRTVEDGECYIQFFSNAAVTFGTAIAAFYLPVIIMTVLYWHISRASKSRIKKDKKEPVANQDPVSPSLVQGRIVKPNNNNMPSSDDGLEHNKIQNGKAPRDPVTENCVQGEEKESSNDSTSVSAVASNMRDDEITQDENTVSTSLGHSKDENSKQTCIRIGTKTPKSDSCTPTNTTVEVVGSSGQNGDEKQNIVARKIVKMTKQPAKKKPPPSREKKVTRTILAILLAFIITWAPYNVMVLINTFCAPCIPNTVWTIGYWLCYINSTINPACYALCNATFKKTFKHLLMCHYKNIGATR
# Summary of the method: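 Filter-based radiodetection read bound radioligand 1 h after dosing CHO-derived membrane protein. Single-concentration duplicates (25 uM) first, then concentration-response for actives; signal loss versus DMSO scored.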
# [8] = target: rat Serotonin, 5-Hydroxytryptamine Receptor 1 (5HT1), Non-Selective Binding, Htr1a (gene 24473) (UniProt P19327); assay: NVS_GPCR_r5HT1_NonSelective: NovaScreen (NVS) G Protein-Coupled Receptor Assay for rat Serotonin, 5-Hydroxytryptamine Receptor 1 (5HT1), Non-Selective Binding (AID 2283286)
# rat Serotonin, 5-Hydroxytryptamine Receptor 1 (5HT1), Non-Selective Binding, Htr1a (gene 24473), sequence (P19327 whole entry, looked up): as the sequence (P19327 whole entry, looked up) above
# Summary of the method: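 Binding of a radioligand to rat cortex membranes is read by filtration and scintillation counting after 1 h. Compounds were screened at 25 uM in duplicate. Actives were then titrated to a top of 50 uM. DMSO is the baseline.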
# [9] = system: rat Adrenergic, Alpha 1B Receptor (Adra1B), gene 24173; assay: NVS_GPCR_rAdra1B: NovaScreen (NVS) G Protein-Coupled Receptor Assay for rat Adrenergic, Alpha 1B Receptor (Adra1B) (AID 2283297)
# Summary of the method: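 Filter-binding radioligand competition on membranes from rat liver, read after 1 h by scintillation counting. Single-concentration duplicate screen at 25 uM, followed by concentration-response on actives, normalised to DMSO.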
# [10] = target: mouse Cholecystokinin, CCK1 Receptor (CCKA), Cckar (gene 12425) (UniProt O08786); assay: NVS_GPCR_mCCKAPeripheral: NovaScreen (NVS) G Protein-Coupled Receptor Assay for mouse Cholecystokinin, CCK1 Receptor (CCKA) (AID 2283285)
# mouse Cholecystokinin, CCK1 Receptor (CCKA), Cckar (gene 12425), sequence (O08786 whole entry, looked up): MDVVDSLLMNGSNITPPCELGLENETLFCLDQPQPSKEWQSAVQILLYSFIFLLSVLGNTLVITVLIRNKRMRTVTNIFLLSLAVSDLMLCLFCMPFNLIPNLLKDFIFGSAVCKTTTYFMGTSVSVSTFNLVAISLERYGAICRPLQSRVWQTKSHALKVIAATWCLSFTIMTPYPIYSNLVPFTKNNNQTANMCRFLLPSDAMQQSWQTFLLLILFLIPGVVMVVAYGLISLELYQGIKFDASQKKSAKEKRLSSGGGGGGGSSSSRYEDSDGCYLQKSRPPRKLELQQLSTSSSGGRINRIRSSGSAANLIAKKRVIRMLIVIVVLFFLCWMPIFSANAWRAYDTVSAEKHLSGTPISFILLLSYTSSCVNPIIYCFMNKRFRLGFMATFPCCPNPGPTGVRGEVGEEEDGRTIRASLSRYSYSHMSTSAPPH
# Summary of the method: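 Chemicals were first screened in duplicate at 25 uM, with those meeting threshold (e.g., 30% inhibition) retested in singleton concentration series to 50 uM maximum. Binding of radioligand to mouse pancreatic membranes was read after 2 h by filtration and scintillation counting.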
# [11] = system: guinea pig Atrionatriuretic Peptide Receptor A (ANPA), gene 100135578; assay: NVS_GPCR_gANPA: NovaScreen (NVS) G Protein-Coupled Receptor Assay for guinea pig Atrionatriuretic Peptide Receptor A (ANPA) (AID 2283291)
# Summary of the method: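 Displacement of specific radioligand from guinea pig cerebellum membranes was read by scintillation after 1 h. A duplicate single-point screen at 25 uM was followed by a concentration series up to 50 uM, analysed relative to DMSO.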
# [12] = target: human Muscarinic, M4 Receptor, CHRM4 (gene 1132) (UniProt P08173); assay: NVS_GPCR_hM4: NovaScreen (NVS) G Protein-Coupled Receptor Assay for human Muscarinic, M4 Receptor (AID 2283274)
# human Muscarinic, M4 Receptor, CHRM4 (gene 1132), sequence (P08173 whole entry, looked up): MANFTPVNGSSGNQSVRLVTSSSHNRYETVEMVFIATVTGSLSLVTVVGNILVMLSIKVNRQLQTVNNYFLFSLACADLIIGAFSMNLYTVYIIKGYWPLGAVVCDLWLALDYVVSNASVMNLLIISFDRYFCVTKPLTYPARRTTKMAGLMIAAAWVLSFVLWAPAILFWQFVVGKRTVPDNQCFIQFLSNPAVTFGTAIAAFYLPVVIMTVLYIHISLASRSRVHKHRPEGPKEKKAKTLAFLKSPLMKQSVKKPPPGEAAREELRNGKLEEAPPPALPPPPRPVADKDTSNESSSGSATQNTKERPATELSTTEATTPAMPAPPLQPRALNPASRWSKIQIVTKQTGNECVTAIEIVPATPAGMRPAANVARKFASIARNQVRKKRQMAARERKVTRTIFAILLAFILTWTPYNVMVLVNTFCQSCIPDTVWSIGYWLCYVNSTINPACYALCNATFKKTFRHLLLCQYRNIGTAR
# Summary of the method: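 Filter-based scintillation counting of radioligand bound to CHO-expressed human M4 preparations after 1 h; loss of signal fitted versus DMSO. Initial duplicate testing at 25 uM, concentration-response follow-up for actives.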
# [13] = target: rat Adrenergic, Alpha 1A Receptor (Adra1A), Adra1a (gene 29412) (UniProt P43140); assay: NVS_GPCR_rAdra1A: NovaScreen (NVS) G Protein-Coupled Receptor Assay for rat Adrenergic, Alpha 1A Receptor (Adra1A) (AID 2283296)
# rat Adrenergic, Alpha 1A Receptor (Adra1A), Adra1a (gene 29412), sequence (P43140 whole entry, looked up): as the sequence (P43140 whole entry, looked up) above
# Summary of the method: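 Filter radiodetection after 1 h competitive binding on CEC-pretreated rat cortical membranes. Duplicate single-point screening at 25 uM; active chemicals retested across concentration series.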
# [14] = target: human Neuropeptide Receptor Y1 (NPY1), NPY1R (gene 4886) (UniProt P25929); assay: NVS_GPCR_hNPY1: NovaScreen (NVS) G Protein-Coupled Receptor Assay for human Neuropeptide Receptor Y1 (NPY1) (AID 2283276)
# human Neuropeptide Receptor Y1 (NPY1), NPY1R (gene 4886), sequence (P25929 whole entry, looked up): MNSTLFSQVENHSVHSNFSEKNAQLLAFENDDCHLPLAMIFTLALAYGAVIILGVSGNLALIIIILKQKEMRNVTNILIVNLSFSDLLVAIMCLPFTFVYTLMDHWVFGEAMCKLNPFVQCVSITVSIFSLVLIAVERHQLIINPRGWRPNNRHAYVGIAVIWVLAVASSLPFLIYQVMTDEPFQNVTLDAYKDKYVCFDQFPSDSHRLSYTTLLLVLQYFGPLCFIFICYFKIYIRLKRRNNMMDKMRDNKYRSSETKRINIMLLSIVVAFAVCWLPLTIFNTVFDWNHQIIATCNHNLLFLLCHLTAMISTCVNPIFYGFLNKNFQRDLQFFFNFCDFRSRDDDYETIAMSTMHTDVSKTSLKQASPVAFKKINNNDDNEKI
# Summary of the method: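 Displacement of specific radioligand from NPY1 receptor of SK-N-MC origin, read by filtration and scintillation after 1 h. Compounds first tested at 25 uM in duplicate, then actives in concentration series; signal loss relative to DMSO.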
# [15] = target: human Neurotensin Receptor (NTS), NTSR1 (gene 4923) (UniProt P30989); assay: NVS_GPCR_hNTS: NovaScreen (NVS) G Protein-Coupled Receptor Assay for human Neurotensin Receptor (NTS) (AID 2283279)
# Summary of the method: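 Compounds competed with a radiolabelled ligand for binding to CHO-derived human neurotensin receptor; bound signal counted after filtration, 1 h. Screened first at a single concentration of 25 uM in duplicate, then concentration series to 50 uM maximum for actives.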
# [16] = target: guinea pig Serotonin, 5-Hydroxytryptamine Receptor 4 (5HT4), HTR4 (gene 100135548) (UniProt O70528); assay: NVS_GPCR_g5HT4: NovaScreen (NVS) G Protein-Coupled Receptor Assay for guinea pig Serotonin, 5-Hydroxytryptamine Receptor 4 (5HT4) (AID 2283294)
# guinea pig Serotonin, 5-Hydroxytryptamine Receptor 4 (5HT4), HTR4 (gene 100135548), sequence (O70528 whole entry, looked up): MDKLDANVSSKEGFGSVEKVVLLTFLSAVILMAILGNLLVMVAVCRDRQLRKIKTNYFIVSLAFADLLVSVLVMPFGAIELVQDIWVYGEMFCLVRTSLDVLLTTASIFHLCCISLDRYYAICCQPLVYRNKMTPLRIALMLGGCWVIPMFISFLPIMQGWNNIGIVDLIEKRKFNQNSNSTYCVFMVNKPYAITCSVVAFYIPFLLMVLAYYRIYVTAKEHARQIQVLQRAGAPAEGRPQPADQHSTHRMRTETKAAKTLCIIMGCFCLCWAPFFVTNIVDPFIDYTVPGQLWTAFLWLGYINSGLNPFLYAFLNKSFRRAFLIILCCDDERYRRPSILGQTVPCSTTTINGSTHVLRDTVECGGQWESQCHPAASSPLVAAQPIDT
# Summary of the method: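 Compounds first screened in duplicate at 25 uM, actives followed up in concentration series. Binding measured as displacement of specific radioligand from guinea pig striatal membranes, 1 h, filter-based scintillation read-out versus DMSO baseline.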
# [17] = target: rat Adrenergic Receptor, Beta (Adrb), Non-selective Binding, Adrb1 (gene 24925) (UniProt P18090); assay: NVS_GPCR_rAdrb_NonSelective: NovaScreen (NVS) G Protein-Coupled Receptor Assay for rat Adrenergic Receptor, Beta (Adrb), Non-selective Binding (AID 2283298)
# Summary of the method: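 Rat cortical membranes incubated 1 h with beta-adrenergic radioligand and test chemical; bound ligand measured by filtration and scintillation counting. Screen at 25 uM duplicate, then concentration series with 50 uM maximum; loss of signal versus DMSO.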
smiles,measurement,setting,value
CCN(CC)C(=O)C(C)Oc1cccc2ccccc12 (configuration not stated),outcome,[1],inactive
same,AC50,[2],14.8 µM (active)
COCC(=O)N(c1c(C)cccc1C)C(C)C(=O)OC (configuration not stated),outcome,[3],inactive
CCOc1nc(F)cc2nc(S(=O)(=O)Nc3c(Cl)cccc3Cl)nn12,outcome,[4],inactive
same,outcome,[5],inactive
CC(C)N1C(=O)N(c2ccccc2)CSC1=NC(C)(C)C,outcome,[3],inactive
N#Cc1c[nH]cc1-c1cccc2c1OC(F)(F)O2,outcome,[6],inactive
CCOP(=O)(OCC)Oc1nc(Cl)c(Cl)cc1Cl,outcome,[7],inactive
COc1cc(Cl)c(OC)cc1Cl,outcome,[8],inactive
same,outcome,[9],inactive
CC1(C)C(C(=O)OC(C#N)c2cccc(Oc3ccccc3)c2)C1(C)C (configuration not stated),outcome,[4],inactive
same,outcome,[10],inactive
CS(=O)(=O)c1cc(C(F)(F)F)ccc1C(=O)c1cnoc1C1CC1,AC50,[3],19.1 µM (active)
same,outcome,[11],inactive
Cc1ccc(N=CN(C)C=Nc2ccc(C)cc2C)c(C)c1,outcome,[12],inactive
same,AC50,[8],463 nM (active)
same,AC50,[5],1.5 µM (active)
same,outcome,[6],inactive
same,outcome,[13],inactive
CC(C)(C)C(=O)C(Oc1ccc(Cl)cc1)n1cncn1 (configuration not stated),AC50,[7],4.96 µM (active)
same,outcome,[12],inactive
O=C1C2CC=CCC2C(=O)N1SC(Cl)(Cl)Cl (configuration not stated),AC50,[14],9.25 µM (active)
same,AC50,[4],4.9 µM (active)
same,AC50,[2],9.7 µM (active)
CC1(C)C(C=C(Cl)Cl)C1C(=O)OC(C#N)c1cccc(Oc2ccccc2)c1 (configuration not stated),outcome,[4],inactive
same,AC50,[10],17.1 µM (active)
N#Cc1c(Cl)cccc1Cl,outcome,[12],inactive
CC1(C)CCC(=Cc2ccc(Cl)cc2)C1(O)Cn1cncn1 (configuration not stated),outcome,[8],inactive
same,outcome,[9],inactive
Cn1c(-c2ccccc2)cc(-c2ccccc2)[n+]1C,AC50,[7],3.97 µM (active)
same,AC50,[12],7.59 µM (active)
same,outcome,[15],inactive
same,AC50,[5],5.28 µM (active)
same,AC50,[16],6.94 µM (active)
same,AC50,[13],7.91 µM (active)
same,AC50,[9],16.5 µM (active)
same,AC50,[17],9.62 µM (active)
